Measured values published in article PMC4552634, “A New Set of Chemical Starting Points with Plasmodium falciparum Transmission-Blocking Potential for Antimalarial Drug Discovery” (PLoS ONE, 2015).
Out of some 13,000 compounds screened, about 3,200 (25%) showed an effect of 50% or more. The list shows a part of the results.

tested on: P. falciparum stage V gametocytes; set-up: BacTiter-Glo ATP luminescence viability of purified stage V gametocytes in 384-well plates, per cent inhibition versus DMSO; details: 48 h, 5 µM; inhibitor

Compound | % Inhibition [%]
O=C(Nc1ccc(C(F)(F)F)cc1)c1cccc(S(=O)(=O)NCC2CCCN(CC3CCCCC3)C2)c1 (stereo not drawn) [TCMDC-133673] | -19.66
CCNc1cc(C)nc(Nc2ccc(NC(=O)c3c(F)cccc3Cl)cc2)n1 [TCMDC-124984] | 3.1
O=C(NC1CC1)c1ccc(N2CCC(c3ccccc3)CC2)nc1 [TCMDC-134590] | 17.19
COc1cc2ccccc2c(OC)c1CCNCCCCNCCc1c(OC)cc2ccccc2c1OC [TCMDC-137842] | 116.9
COc1ccc(CN2CCC(N3CCc4cc(NC(=O)c5cc(C)on5)ccc43)C2)cc1Cl (centres unmarked) [TCMDC-135080] | -33.25
O=[N+]([O-])c1ccc(/C=N/Nc2cc(-c3ccccc3)nc3ccccc23)o1 [TCMDC-142051] | 34.86
COc1ccccc1CCC(C)(C)NC(=O)CC(CCc1ccccc1)Nc1ccc(C#N)c2ccccc12 (centres unmarked) [TCMDC-132307] | 13.06
COC(=O)[C@@H](NC(=O)[C@H](Cc1ccc(OC)c(OC)c1)Nc1ccc(C#N)c2ccccc12)c1ccc(O)cc1 [TCMDC-136637] | 53.18
O=C(N[C@H]1CCN(Cc2ccc(OCCCN3CCCCC3)cc2)C1)c1ccc2ccccc2c1 [TCMDC-141775] | 63.18
Cc1cc(N(C)C)nc(Nc2ccc(NC(=O)CCc3ccccc3)cc2)n1 [TCMDC-124721] | 2.562
CCc1ccc(Cc2cnc3nc(N)nc(N)c3c2C)cc1CC [TCMDC-138054] | 77.27
CCN(CC)CCNC(=O)c1ccc(NC(=O)c2oc3c(Cl)cccc3c2C)cc1 [TCMDC-125463] | 22.65
COc1ccccc1CCNc1nc(C)cc(N[C@@H](CC(C)C)C(=O)NCCc2ccccc2)n1 [TCMDC-134807] | 30.27
COc1ccc(-c2nc(NC(=O)CS(=O)(=O)c3ccc(OC)cc3)sc2C)cc1 [TCMDC-125152] | -0.7393
COc1cc2nc(N3CCC(CNCc4ccc(-c5ccc(C(F)(F)F)cc5)cc4)CC3)nc(N)c2cc1OC [TCMDC-138757] | 94.11
CC(=O)Nc1ccc(Nc2c3ccccc3nc3ccccc23)cc1 [TCMDC-124356] | 67.17
CC(CN1CCN(C)CC1)C(=O)Nc1cccc(-c2ccc(-c3nc4ccccc4[nH]3)cc2)c1 (centres unmarked) [TCMDC-137147] | 83.04
Brc1cc(CNCCCNc2nc3ccccc3[nH]2)sc1Br [TCMDC-139801] | 12.5
CCCC(C)N(Cc1ccc(C(C)(C)C)cc1)C(=O)c1cccc(OC)c1 (centres unmarked) [TCMDC-139783] | -10.58
Cc1cccc2nc(-c3ccc(-c4cccc(CNCC5CCCO5)c4)cc3)[nH]c12.O=C(O)C(F)(F)F (centres unmarked) [TCMDC-133098] | -5.371
COc1ccc(Cc2c(Cl)nc3nc(N)nc(N)c3c2C)c(OC)c1OC [TCMDC-137688] | 14.16
CO/C(=C\C=C\c1cc2cc(Cl)c(Cl)cc2[nH]1)C(=O)NC1CCN(CCOc2ccccc2)CC1 [TCMDC-139454] | 27.46
Cc1cccc(-c2nn(-c3ccccc3)cc2C(=O)Nc2nnc(C)o2)c1 [TCMDC-125039] | -1.826

Compound | % Inhibition [%]
Cc1cc(NCCC(=O)Nc2ccccc2)nc(NCCc2ccccc2)n1 [TCMDC-134772] | 51
c1ccc(CN2CCC(NCc3ccc(-c4cncc5ccccc45)cc3)CC2)cc1 [TCMDC-134153] | 14.12
CC(=O)N(Cc1ccccc1-c1ccc(CNCCc2ccccc2)cc1)C1CCN(Cc2ccccc2)CC1 [TCMDC-140525] | 102.9
CCc1cn(CCOC)c2ccc(C(=O)N[C@@H](Cc3ccccc3)[C@H](O)CNC(C)(C)CCCC(C)C)cc12 [TCMDC-135259] | 69.62
O=C(/C=C/c1ccc(Cl)c(Cl)c1)NCC1CCN(Cc2ccc(O)cc2)CC1 [TCMDC-141740] | 34.51
O=C(NCCOc1ccccc1)[C@H](Cc1ccccc1)Nc1ccnc(NCC2CCCCC2)n1 [TCMDC-134710] | 2.198
O=C(NCC1CCN(Cc2ccc(F)cc2)C1)c1cc(-c2cccc(C(F)(F)F)c2)cs1 (stereo not drawn) [TCMDC-134481] | 39.58
O=S(=O)(c1ccc(OCc2ccc(Cl)cc2)cc1)c1cc2c(c(-c3ccc(F)cc3)c1)CCN(CC1CC1)CC2 [TCMDC-135736] | 93.21
CCCc1ccc(NC(=O)c2cccc(CN3CCCN(Cc4cccc(O)c4)CC3)c2)cc1 [TCMDC-135978] | 12.81
O=C(/C=C/c1ccc(Cl)c(Cl)c1)NC1CCC(CN2CCC(c3c[nH]c4ccccc34)C(O)C2)CC1 (centres unmarked) [TCMDC-139645] | -15.82
NC(=S)Cc1ccc2c(c1)OCO2 [TCMDC-137863] | -6.254
CCCCC([C@@H](Cc1ccc2ccccc2c1)C(=O)N[C@H](C(=O)NC)C(C)(C)C)N(O)C=O (stereo partly drawn) [TCMDC-140405] | 29.38
Cn1cnc(CCNC(=O)c2ccc(-c3cccc(-c4nc5cc(F)ccc5[nH]4)c3)cc2)c1 [TCMDC-132497] | -1.156
CN1CCN(c2ccnc3ccc(NC(=O)Cc4ccc5ccccc5c4)cc23)CC1 [TCMDC-139351] | 4.671
CC1(C)CN(CCC2CCC(NC(=O)/C=C/c3ccccc3F)CC2)Cc2ccc(C#N)cc21 (centres unmarked) [TCMDC-139501] | 15.62
Cc1cc(C(=O)OCC(N)=O)c(C)n1-c1ccc(F)cc1 [TCMDC-123812] | -34.47
CCc1c[nH]c2c(N3CCCC3=O)cc(C(=O)N[C@@H](Cc3ccccc3)[C@H](O)CNC3CCCCC3)cc12 [TCMDC-135024] | 43.33
Cn1cccc1C(=O)C(=O)Nc1cccc(-c2ccc(-c3nc4ccc(C(F)(F)F)cc4[nH]3)cc2)c1 [TCMDC-136910] | 0.09328
O=C(NCCc1ccccc1F)c1cc(Br)cc(N2CCN(c3ccncc3)CC2)c1 [TCMDC-135147] | -5.133
Cc1cccc(-n2c(Nc3ccc(C)c(Cl)c3)nc3ccc(S(=O)(=O)NC(C)C(C)C)cc32)c1 (centres unmarked) [TCMDC-136234] | -15.02
COc1ccc(Nc2ncc3c(-c4cccc(NC(=O)c5ccc(N)cc5)c4)c[nH]c3n2)cc1OC [TCMDC-135250] | -78.65
COc1ccc(CN2CCN(CCCCNC(=O)c3ccc(NC(=O)c4ccc(Cl)cc4)cc3)CC2)c(OC)c1 [TCMDC-138280] | 2.758
Nn1c(=O)oc2ccc(Cl)cc2c1=O [TCMDC-125519] | 8.283

Compound | % Inhibition [%]
Cc1cc(C)c(C(=O)Nc2ccc3nc(C)cc(N)c3c2)c(C)c1 [TCMDC-139379] | -0.864
CCn1c(SC)nnc1C1CCCN(CC(=O)Nc2nc3ccc(OC)cc3s2)C1 (centres unmarked) [TCMDC-123539] | 2.495
COc1cc(NC2CCCC(NCc3cn(S(=O)(=O)c4ccccc4)c4ccccc34)C2)nc2ccccc12 (centres unmarked) [TCMDC-140505] | 77.87
COc1cc(O)c2c(=O)c(OC)c(-c3cccc(Cl)c3OCC(=O)O)oc2c1OC [TCMDC-131682] | 2.376
NC1(C(=O)O)Cc2ccc(Cl)cc2C1 (stereo not drawn) [TCMDC-131768] | 8.887
COCCN1CCC(CN(C)CC(C)(C)c2nc(-c3ccc(Cl)c(O)c3)c(-c3ccncc3)[nH]2)CC1 [TCMDC-140899] | -71.13
Cn1c(=O)c2cc(C(=O)NCCCN3CCCCCC3)sc2c2ccccc21 [TCMDC-123889] | 59.14
CCCCc1cc(NCc2ccncc2)nc(Nc2ccccc2)n1 [TCMDC-133995] | 8.477
CCOc1ccc(-c2nc(NC(=O)COc3ccc(OC)cc3)sc2C)cc1 [TCMDC-124329] | 36.75
Cc1ccc(N2C(=O)C3C(C2=O)C2(c4ccccc4)C(=O)C3(c3ccccc3)C(c3ccccc3)=C2c2ccccc2)c(C)c1 (stereo not drawn) [TCMDC-124184] | 31.21
COc1ccccc1NC(=O)OC(COc1ccc(N)cc1)CN1CC=C(c2ccccc2)CC1 (centres unmarked) [TCMDC-136486] | 60.38
COc1ccc(N2CCN(CCCCNC(=O)c3ccc(NC(=O)c4ccc(Cl)c(Cl)c4)cc3)CC2)c(OC)c1 [TCMDC-138159] | 58.71
COc1ccc2nccc([C@@H](O)CN3CCC(NC(=O)/C=C/c4ccnc5ccccc45)CC3)c2c1 [TCMDC-141103] | 15.04
CCCCn1c(C)c(C(=O)OCC)c2cc(OC(C)=O)c(Br)cc21 [TCMDC-125582] | -26.36
CC(=O)C1(c2ccccc2)CCN(CCC2(c3ccc(Cl)c(Cl)c3)CN(C(=O)Nc3cccc(C(F)(F)F)c3)CCO2)CC1 (centres unmarked) [TCMDC-135342] | 34.05
COc1ccc2nccc(NC(=O)C3CCC(NCc4cnc(SC)c([N+](=O)[O-])c4)CC3)c2n1 (stereo not drawn) [TCMDC-131238] | 93.77
NC(N)=NC(=O)Nc1cc(F)c(Cl)c(Br)c1 [TCMDC-137510] | -16.64
COc1cccc(NC(=O)c2ccc(NCCCN3CC(C)CC(C)C3)c([N+](=O)[O-])c2)c1 (centres unmarked) [TCMDC-125689] | 53.82
CN(C)c1ccc(N2C(N)=NC(N)=NC23CCCC3)cc1 [TCMDC-123607] | 9.069
CC(=O)N(Cc1cccc(-c2cccc(CNCCc3ccccc3)c2)c1)C1CCN(Cc2ccccc2)CC1 [TCMDC-140527] | 98.23
CCc1nc(N)nc(N)c1CCCOc1ccccc1Cl [TCMDC-137928] | -12.09
C#CCNC(=O)c1ccc(-c2ccnc(Nc3cccc(CCCN4CCOCC4)c3)n2)s1 [TCMDC-136764] | 20.31
